AmpC inh no detg: blocks E. coli AmpC beta-lactamase in detergent-free assay. P00811. AmpC nitrocefin hydrolysis, absorbance 480 nm, 0.0001% Triton. Potency, µM (series often up to 57.1 µM), for inactives: top-dose activity change, negative = inhibition, most hits filed as inhibitors. 0.52% of 330,000 active;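 note: potency is the fitted concentration of half-maximal effect; plate controls were no compound for no effect and no enzyme for full effect; nearly all actives have a fitted effect of over 20% in size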
Target sequence (P00811 whole entry, looked up): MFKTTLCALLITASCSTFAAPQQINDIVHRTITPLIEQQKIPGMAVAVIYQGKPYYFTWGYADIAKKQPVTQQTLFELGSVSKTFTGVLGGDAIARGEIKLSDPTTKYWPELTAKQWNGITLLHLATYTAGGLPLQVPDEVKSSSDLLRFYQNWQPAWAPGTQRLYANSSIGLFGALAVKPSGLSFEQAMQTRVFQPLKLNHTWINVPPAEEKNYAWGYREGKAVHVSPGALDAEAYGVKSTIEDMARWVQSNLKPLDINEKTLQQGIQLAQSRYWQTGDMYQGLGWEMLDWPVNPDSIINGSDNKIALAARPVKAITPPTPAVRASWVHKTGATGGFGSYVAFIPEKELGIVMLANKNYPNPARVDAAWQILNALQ
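20 mM phosphate pH 7.0 + 0.01% (detergent screen) or 0.0001% Triton X-100; 5.3 nM AmpC reagent; cpd preinc 15 min RT; nitrocefin (800 uM stock) to start; A480 q20 s × 4 min; Activity was normalised to no-enzyme and no-compound control wells.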
AmpC detergent: blocks E. coli AmpC beta-lactamase in detergent assay; P00811; AmpC hydrolysis of nitrocefin, absorbance 480 nm, 0.01% Triton; Potency, µM (highest dose often 114 µM), for the others: at the top dose activity change, negative = inhibition, hits mostly inhibitors; 0.041% of 370,000 active;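 note: potency is the fitted concentration of half-maximal effect; 0% = no-compound wells and -100% = no-enzyme wells; nearly all actives have a fitted effect of over 25% in size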
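AmpC (5.3 nM in the dispensed reagent) in 20 mM phosphate pH 7.0 with 0.01% (detergent screen) or 0.0001% Triton X-100 was preincubated with compounds for 15 min at room temperature. Nitrocefin was then added from an 800 uM solution, and hydrolysis was followed at 480 nm.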
Cycloheximide cs: counter-screen hit for Shiga toxin inhibitors, cycloheximide; cell reporter, cycloheximide protein synthesis inhibition counterscreen; max response, %; 12% of 300,000 active; AID 2314; in the data active = max response mostly above about 13%, no sharp cut-off; inactive = mostly below about 14%; note: read at 38.3 µM for the half of the compounds with a filed dose; 0% is about no effect
NS1 inh: influenza NS1 inhibition. 0.4% of 270,000 active. Potency, µM (series often up to 46.1 µM), for inactives: at the highest dose activity, positive = more growth. AID 2326; calls by dose curve; note: potency is the fitted concentration of half-maximal effect; actives are rising curves; nearly all actives have a fitted effect of over 50% in size
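Compounds were scored for reversing the slow growth caused by influenza A NS1 in S. cerevisiae, measured by optical density at 600 nm. Assay medium contained 2% galactose at pH 6.0; NS1-free yeast of the same strain were the positive control.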
Shiga inhibitor: blocks Shiga toxin action in Vero cells | Vero cells, Shiga toxin protein synthesis inhibition reporter | 9.2% of 290,000 active | AID 2315 | inhibition, % at 38.7 µM; in the data active = inhibition mostly above about 28%, no sharp cut-off; inactive = mostly below about 43%; note: 0% is about no effect
Starred values were filed as active, the others as inactive. This is one part of a sample in which hits are shown more often than they occur. Unless noted, calls come from the whole dose curve; as a rule, active = well fitted curve in the direction sought with a large enough effect; inconclusive = small, poorly fitted or top-dose-only effect, or another doubt; inactive = no such curve, though single readings can be large; an effect the other way counts as inactive or inconclusive.

Screening O=C(CSc1ccsc1[N+](=O)[O-])Nc1cc(F)ccc1F returned AmpC inh no detg -53.6%, AmpC detergent -0.5%, Cycloheximide cs 19.5* and Shiga inhibitor 44.6*.
Screening CC(C)(C)NC(=O)CCSc1nnc(-c2ccco2)o1 returned AmpC inh no detg -17.0%, AmpC detergent 3.6%, Cycloheximide cs 27.0* and Shiga inhibitor 37.2.
O=C(N/N=C/c1cccc([N+](=O)[O-])c1)c1c[nH]c2ccccc12 was read as AmpC inh no detg -42.8%, AmpC detergent 3.5%, Cycloheximide cs 34.4*, NS1 inh 2.7% and Shiga inhibitor 79.2*.
C/C(=N\NC(=O)c1ccncc1)c1cccs1 was read as AmpC inh no detg -22.4%, AmpC detergent 7.0%, Cycloheximide cs 47.6* and Shiga inhibitor 63.2*.
For COc1ccc(C(C(=O)NC(C)(C)C)N(CCO)C(=O)CCC(=O)Nc2cc(C)on2)cc1 (stereo not drawn) the results were AmpC inh no detg 0.0%, AmpC detergent -4.0%, Cycloheximide cs -5.4, NS1 inh 8.2% and Shiga inhibitor -13.5.
`CC(=C/C(=O)O)/C=C/c1ccco1` gave AmpC inh no detg -8.8%, AmpC detergent inconclusive, Cycloheximide cs -3.0, NS1 inh -13.6% and Shiga inhibitor -9.9.
N#Cc1cc([N+](=O)[O-])cnc1N(CCO)CCO was read as AmpC inh no detg -13.6%, AmpC detergent -6.4%, Cycloheximide cs -2.6, NS1 inh 5.0% and Shiga inhibitor -11.7.
COc1ccccc1/C=N/Nc1cc(C)nc(N2CCOCC2)n1 was read as AmpC inh no detg 89.9%, AmpC detergent -5.6%, Cycloheximide cs 24.0*, NS1 inh -4.4% and Shiga inhibitor 22.3.
CCC(CC)C(=O)c1c[nH]c(C(=O)N2CCN(c3ccccc3)CC2)c1 was read as AmpC inh no detg -6.7%, AmpC detergent 3.0%, Cycloheximide cs -3.0, NS1 inh -3.6% and Shiga inhibitor -7.9.
`CCc1nn(CC(=O)N2CCCCC2)c(=O)c2cc3sccc3n12` gave AmpC detergent 1.1%.
COc1cc(C=C(c2nc3ccccc3s2)c2nc3ccccc3s2)cc(OC)c1O was read as AmpC inh no detg 24.7%, AmpC detergent 1.9%, Cycloheximide cs 16.6*, NS1 inh 9.1% and Shiga inhibitor 58.0.
`COc1cccc(-c2nnn(CC(=O)N3CCCCC3)n2)c1` gave AmpC inh no detg -15.7%, AmpC detergent -13.3%, Cycloheximide cs 21.3*, NS1 inh -2.3% and Shiga inhibitor 41.2*.
O=C(Nc1ccc2nc(SCCOc3ccccc3)sc2c1)c1ccccc1F was read as AmpC detergent 17.5%.
Screening Cc1cc(C)nc(NS(=O)(=O)c2ccc(NC(=O)c3ccc4c(c3)OCO4)cc2)n1 returned AmpC inh no detg -18.1%, AmpC detergent 0.3%, Cycloheximide cs 4.7, NS1 inh -0.7% and Shiga inhibitor -12.3.
Cc1ccc2nc(NC(=O)/C=C/c3ccc4c(c3)OCO4)sc2c1 was read as AmpC inh no detg 31.4%, AmpC detergent -15.8%, Cycloheximide cs 3.1, NS1 inh inconclusive and Shiga inhibitor 10.1.
For O=C(CSc1cnc2ccccc2n1)c1ccc(F)cc1 the results were AmpC inh no detg -20.8%, AmpC detergent -9.9%, Cycloheximide cs 60.3*, NS1 inh 12.3% and Shiga inhibitor 64.7*.
C/C(=N\NC(=S)NCc1ccccc1)c1ccc2c(c1)OCCO2 was read as AmpC inh no detg -29.1%, AmpC detergent -1.5%, Cycloheximide cs 18.2 and Shiga inhibitor 92.8*.
`COc1ccc(C2Nc3ccccc3C(=O)N2Cc2ccccc2)cc1COc1ccccn1` (stereo not drawn) gave AmpC inh no detg 15.6%, AmpC detergent 2.9%, Cycloheximide cs -3.5, NS1 inh 7.8% and Shiga inhibitor -12.6.
For CN(C)c1ccc(/C=N/NC(=O)COc2ccccc2)cc1 the results were AmpC inh no detg -17.8%, AmpC detergent -13.6%, Cycloheximide cs 37.6* and Shiga inhibitor 43.7*.
CC1(C)CC(=O)c2ccc(OCc3ccc([N+](=O)[O-])cc3)cc2O1 was read as AmpC inh no detg -11.0%, AmpC detergent -2.3%, Cycloheximide cs 40.4*, NS1 inh -2.0% and Shiga inhibitor 84.5*.
Screening Nc1nonc1OCCCCOc1nonc1N returned AmpC inh no detg -18.9%, AmpC detergent -8.8%, Cycloheximide cs -1.4 and Shiga inhibitor 2.4.
For O=C(O)c1cc(-c2ccc(/C=C3/SC(=S)N(Cc4ccccc4)C3=O)o2)ccc1Cl the results were AmpC inh no detg -42.4%, AmpC detergent -3.1%, Cycloheximide cs 28.8* and Shiga inhibitor 62.7*.
Fc1ccc(CNCc2ccccc2Cl)cc1 was read as AmpC inh no detg -16.5%, AmpC detergent inconclusive, Cycloheximide cs 13.9 and Shiga inhibitor 23.8.
O=C(NN=Cc1c(O)ccc2ccccc12)c1ccc2c(c1)OCO2 was read as AmpC inh no detg -16.8%.
`O=C(Cn1nnc(-c2ccc(NC(=O)c3ccccc3F)cc2)n1)NCc1ccc(F)cc1` gave AmpC inh no detg -20.6%, AmpC detergent -9.9%, Cycloheximide cs 11.8, NS1 inh -1.7% and Shiga inhibitor 21.2.
c1ccc(-c2ccc(-c3nc(-c4cccnc4)no3)cc2)cc1 was read as AmpC inh no detg -7.3%, AmpC detergent inconclusive, Cycloheximide cs 33.4*, NS1 inh -45.7% and Shiga inhibitor 35.4.
`CCOc1ccc(CNC(=O)Cn2ccc3cc(S(=O)(=O)N4CCCCC4)ccc32)cc1` gave AmpC detergent 17.6%.
`O=C(O)c1ccccc1C(=O)Nc1ccc(Oc2ccccc2)cc1` gave AmpC inh no detg 11.8%, AmpC detergent -8.7%, Cycloheximide cs 12.8, NS1 inh 2.3% and Shiga inhibitor 54.7.
For CN(c1ccccc1)S(=O)(=O)c1cccc(NC(=O)CCNC(=O)c2ccc([N+](=O)[O-])cc2)c1 the results were AmpC inh no detg -19.5%.
`O=C(CSc1nc2ccccc2[nH]1)Nc1ccc2c(c1)OCCO2` gave AmpC inh no detg -40.1%, AmpC detergent -11.1%, Cycloheximide cs 40.7*, NS1 inh -1.0% and Shiga inhibitor 39.2.
O=C(/C=C/c1ccco1)Nc1ccccc1N1CCOCC1 was read as AmpC inh no detg -25.0%, AmpC detergent inconclusive, Cycloheximide cs 1.2, NS1 inh -23.9% and Shiga inhibitor -4.8.
`C/C(=N\NC(=O)c1ccccc1)c1c(O)n(C2CCCCC2)c(=O)[nH]c1=O` gave AmpC inh no detg -44.4%, AmpC detergent 1.5%, Cycloheximide cs 40.8*, NS1 inh -4.1% and Shiga inhibitor 66.9*.
Screening Cc1c(Cl)cccc1NC(=O)C1CCCN(c2nnc(-n3c(C)ccc3C)s2)C1 (stereo not drawn) returned AmpC detergent 22.5%.
For COCCn1ccc2c(OCC(=O)Nc3cccc(NC(C)=O)c3)cccc2c1=O the results were AmpC inh no detg -2.9% and AmpC detergent -10.8%.

Assay outcomes deposited in PubChem by National Center for Advancing Translational Sciences (NCATS).
